# In PubChem BioAssay (NCI):
# Compounds without any hit were thinned out: in the full panel of roughly 83,000, 20% have a hit.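 Single-dose data. Exposure time 48 hours. Values below 10 considered active.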 Values without a mark were called inactive. Activity calls are given as the source filed them.
# Assays:
# Experiment in all cases: NCI-60 one-dose screen, 48 h (100 = growth as untreated, 0 = no growth, -100 = all killed)
# RPMI-8226 leukemia = conditions: 10 µM unless noted
# OVCAR-8 ovarian = conditions: 10 µM unless noted
# OVCAR-5 ovarian = conditions: 10 µM unless noted
# OVCAR-4 ovarian = conditions: 10 µM unless noted
# SK-OV-3 ovarian = conditions: 10 µM unless noted
# IGROV1 ovarian = conditions: 10 µM unless noted
# OVCAR-3 ovarian = conditions: 10 µM unless noted
# HS 578T breast = conditions: 10 µM unless noted
# NCI/ADR-RES ovarian = conditions: 10 µM unless noted
# T-47D breast = conditions: 10 µM unless noted
# BT-549 breast = conditions: 10 µM unless noted
# MDA-MB-435 melanoma = conditions: 10 µM unless noted
# SW-620 colon = conditions: 10 µM unless noted
# MCF7 breast = conditions: 10 µM
# HCT-116 colon = conditions: 10 µM unless noted
# HCC-2998 colon = conditions: 10 µM unless noted
# KM12 colon = conditions: 10 µM unless noted
Structure (SMILES),growth (RPMI-8226 leukemia),growth (OVCAR-8 ovarian),growth (OVCAR-5 ovarian) [%],growth (OVCAR-4 ovarian),growth (SK-OV-3 ovarian),growth (IGROV1 ovarian) [%],growth (OVCAR-3 ovarian),growth (HS 578T breast) [%],growth (NCI/ADR-RES ovarian),growth (T-47D breast),growth (BT-549 breast),growth (MDA-MB-435 melanoma),growth (SW-620 colon),growth (MCF7 breast),growth (HCT-116 colon),growth (HCC-2998 colon),growth (KM12 colon)
CCOc1ccc(Nc2ccnc3cc(Cl)ccc23)cc1,-14.1% (active),-1.07% (active),36,16.5%,2.15% (active),14.9,11.7%,29.3,3.34% (active),1.44% (active),14.4%,-7.51% (active),14.5%,4.41% (active),9.4% (active),12.2%,6.96% (active)
O=C(O)CCCN1C(=O)C2C3CCC(C3)C2C1=O (stereo unspecified),108%,103%,104,109%,103%,102,112%,115,108%,101%,107%,99.7%,112%,109%,108%,106%,103%
Clc1ccc(Nc2nnc(-c3ccc4c(c3)OCO4)o2)cc1,91.1%,94.2%,104,102%,102%,101,114%,109,98.6%,82.5%,116%,99.9%,102%,93.4%,96.7%,98.6%,99.5%
O=C(Nc1ccc(-c2nc3ccc(NC(=O)c4ccc(Cl)cc4)cc3[nH]2)cc1)c1ccc(Cl)cc1,-22.6% (active),21.4%,39.3,-2.34% (active),60.7%,45.1,-64.9% (active),57.9,40.2%,-1.92% (active),-5.61% (active),-32.7% (active),18.4%,14.4%,0.708% (active),-23% (active),39.7%
O=C(CN1C(=O)/C(=C\c2ccc(Cl)cc2)SC1=S)Nc1ncc(Cc2ccc(Cl)cc2)s1,102%,101%,104,105%,104%,103,108%,98.9,104%,105%,113%,110%,105%,94.8%,107%,106%,101%
COc1ccc(C2Nc3nc(OC)n(C)c(=O)c3N=C3c4ccccc4C(=O)C32)cc1 (stereo unspecified),92.1%,103%,103,88.5%,109%,140,94.6%,100,97.6%,101%,86.3%,78.5%,90%,74.5%,95.4%,103%,75%
COc1ccc(Cn2cc(Cn3cc(C=C4C(=O)NC(=O)NC4=O)c4ccccc43)nn2)cc1,83.8%,87.6%,71.7,82.4%,75.3%,94.3,88.9%,82.6,84.1%,64.3%,99.5%,90.8%,85.9%,75.8%,80.1%,109%,93%
O=C(N/N=C/c1ccccc1O)C(=O)Nc1ccc(F)cc1,52.2%,38.7%,64.8,27.2%,59.1%,53,27.7%,74.6,18.1%,52.6%,59.3%,59.3%,44.5%,20.9%,37.6%,38.8%,42.3%
Cc1ccc(Cc2cnc(NC(=O)CN3C(=O)/C(=C\c4ccccc4)SC3=S)s2)cc1,105%,102%,101,99%,104%,105,112%,102,107%,98.8%,117%,107%,107%,95.8%,103%,105%,103%
Cc1cc(Nc2ccc(OCc3ccccc3)cc2)nc2cc(O)ccc12,6.65% (active),57.1%,84.3,44.5%,86.9%,60.5,41.3%,106,75.7%,69.8%,69.7%,65.6%,11%,39.3%,30.6%,-34% (active),45.6%
O=C(O)c1cn(C2CC2)c2cc(N3CCN(C(=O)C[n+]4ccccc4)CC3)c(F)cc2c1=O,106%,105%,104,89.4%,110%,109,107%,99.3,105%,94.2%,102%,99.9%,105%,101%,99.3%,106%,103%
CN(C)CCCNCc1ccc(-c2ccc(F)c(Cl)c2)o1,-26.3% (active),59.3%,65.3,59.6%,73.1%,31.6,34.3%,57.6,53.8%,23.2%,76.6%,-41.6% (active),-45% (active),-33% (active),12.3%,-90.2% (active),-19.9% (active)
COc1cc(CNC(=O)c2ccsc2Nc2ccnc(C(F)(F)F)c2)ccc1O,91%,102%,107,105%,97.3%,105,105%,104,95.4%,98.7%,103%,101%,100%,113%,101%,109%,104%
CCc1ccc(CNCC(O)c2ccccc2)cc1 (stereo unspecified),34.3%,72.2%,76.1,55.3%,90.6%,41.1,71.4%,93.3,65.7%,72%,90.1%,69.9%,89.6%,29.8%,47.8%,38.5%,72.5%
COc1ccc(N2C(=O)CC(c3cc(OC)c(OC)c(OC)c3)C3C2=NC(=O)N3C)cc1 (stereo unspecified),119%,102%,102,105%,108%,109,108%,97.1,109%,95.7%,109%,101%,102%,98.1%,106%,117%,105%
Cc1nc(Nc2ccccn2)sc1C(=O)/C=C/c1ccc(Cl)cc1,12%,10.1%,38.7,54%,26.9%,13.9,-23.2% (active),18.5,3.2% (active),58.1%,19%,-28.8% (active),25.2%,17.6%,14.3%,21.6%,8.26% (active)
COc1ccc(/C=C/C(=O)c2c(C)nc3ccccc3c2/C=C/c2ccccc2)c(OC)c1,66.1%,76.1%,88.2,66.5%,94.3%,47.5,84.8%,82.3,85.9%,55%,89.2%,88.9%,80.5%,62.6%,51.5%,92.1%,87.4%
CCN1C(=O)N(CC)C2Nn3c(s/c(=C\c4ccccc4F)c3=O)=NC21 (stereo unspecified),54.1%,44%,76.5,84.9%,44.8%,61.1,28.5%,56.9,7.68% (active),72.8%,44.3%,-19.9% (active),38.4%,33.1%,17.5%,36.1%,28.5%
